Drawing on PubChem BioAssay (NCI), this text covers growth for 15 compounds.

This is part of a sample that, as a whole, favours compounds with a hit. Of some 83,000 tested, about 20% had one in any assay.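 A percent growth of 40 corresponds to 60% growth inhibition; 0 means no net growth; -100 means all cells died. Active threshold: below 10.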 A number with no mark means an inactive call. Activity calls are given as the source filed them.

In this experiment the test system is DU-145 prostate. Put plainly: NCI-60 one-dose screen, 48 h (100 = growth as untreated, 0 = no growth, -100 = all killed). To be noted: 10 µM unless noted.
For the compound `O=C(Nc1ccc(Oc2ccc(Nc3nc4ccccc4s3)cc2)cc1)Nc1ccc(Cl)c(C(F)(F)F)c1`, the growth was 9.51% (active). For the compound `C[C@]12CCc3nc(Nc4ccc(O)cc4)sc3C1=CC[C@@H]1[C@@H]2CC[C@]2(C)/C(=N/NC(N)=S)CC[C@@H]12`, the growth is -62.4% (active). To `Cc1cc(N=Nc2ccc(-c3ccc(N=Nc4ccc(O)c(C(=O)O)c4)cc3)cc2)c(N)c(N=Nc2ccc(C(=O)O)cc2)c1N` belongs 110%. To `c1ccc2c(c1)cnc1ccccc12` belongs 111%; to `Cc1cc(C)c2c(n1)sc1c(Nc3ccc(OCc4ccccc4)cc3)ncnc12`, 104%; to `COc1ccc2[nH]c(C(=O)OCc3ccc4cccc(O)c4n3)cc2c1`, -91.8% (active). With `Cc1ccc2oc(=O)cc(-c3nc4ccc([N+](=O)[O-])cc4[nH]3)c2c1` the figure was 76.4%; with `Cc1nc2ccc(Nc3nc(Cl)nc(N4CCOCC4)n3)cc2n1Cc1ccccc1`, 94.2%; with `CC(=O)c1c(O)c(C)c(O)c2c1OC1=CC(=O)/C(=C(/C)N)C(=O)C12C` (stereo not given), 100%. `O=C(CI)NCCNc1cccc2c(S(=O)(=O)O)cccc12`: the growth is 96.3%. To `O=c1[nH]cnc2nc[nH]c12` belongs 170%; to `CCN(CC)C(Cl)=Nc1ccc(Cl)cc1`, 119%. Consider `c1ccc2c(Cc3csc4ccccc34)csc2c1`, for which the growth was 110%.

As for `COS(=O)(=O)CCN(CCOS(C)(=O)=O)S(C)(=O)=O`, the growth is 105%. Turning to `COc1cc(C2CC(c3cccc(Nc4ccnc5cc(Cl)ccc45)c3)=NN2c2ccccc2)cc(OC)c1OC` (stereo not given), the growth was 68.9%.
